Assay outcomes as filed in PubChem BioAssay.
IDE exosite inh: displaces the probe from the exo-site of human IDE | purified IDE, FL-6b probe fluorescence polarization; active compounds read low | z-score at 20 µM | 17,000 tested, 6.3% active | AID 1259349;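 active means z-score of -3 or lower, meaning strong loss of probe binding signal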;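 further: His-tagged human IDE residues 42-1019 made in E. coli with 30 nM FL-6b probe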
* = called active by the depositor. This excerpt belongs to a sample that is enriched for hits.

SMILES | IDE exosite inh
Cc1ccccc1-c1ccc([C@@H]2[C@H]3CN(C(=O)Cc4ccccn4)CCCCN3[C@H]2CO)cc1 | -10*
CC(C)CC#Cc1ccc([C@H]2[C@H](CO)N3CCCCN(C(=O)Cc4ccccn4)C[C@@H]23)cc1 | 4.9
O=C(Cc1ccncc1)N1CCCCN2[C@H](C1)[C@H](c1ccc(C#CC3(O)CCCC3)cc1)[C@@H]2CO | 4.4
COc1ccc(C#Cc2ccc([C@H]3[C@H]4CN(C(=O)Cc5cccnc5)CCCCN4[C@H]3CO)cc2)cc1 | -4*
CC(C)CC#Cc1ccc([C@@H]2[C@@H](CO)N3CCCCN(C(=O)Cc4ccccn4)C[C@@H]23)cc1 | 5.1
C/C=C/c1ccc([C@H]2[C@@H](CO)N3CCCCN(C(=O)Cc4cccnc4)C[C@H]23)cc1 | -0.57
N#Cc1cccc(-c2ccc([C@@H]3[C@@H](CO)N4CCCCN(C(=O)Cc5ccccc5)C[C@@H]34)cc2)c1 | 3.1
N#Cc1cccc(-c2ccc([C@H]3[C@H]4CN(C(=O)Cc5ccncc5)CCCCN4[C@H]3CO)cc2)c1 | 1.3
O=C(Cc1ccccn1)N1CCCCN2[C@H](CO)[C@H](c3ccc(Br)cc3)[C@H]2C1 | -0.15
O=C(Cc1ccccn1)N1CCCCN2[C@H](CO)[C@@H](c3ccc(-c4ccccc4)cc3)[C@@H]2C1 | -2.4
C/C=C/c1ccc([C@@H]2[C@@H](CO)N3CCCCN(C(=O)Cc4cccnc4)C[C@@H]23)cc1 | 0.079
COc1ccc(C#Cc2ccc([C@@H]3[C@H]4CN(C(=O)Cc5ccncc5)CCCCN4[C@H]3CO)cc2)cc1 | -0.35
O=C(Cc1ccccn1)N1CCCCN2[C@H](CO)[C@H](c3ccc(-c4ccccc4)cc3)[C@@H]2C1 | -0.96
O=C(Cc1ccccn1)N1CCCCN2[C@H](CO)[C@@H](c3ccc(-c4ccccc4F)cc3)[C@@H]2C1 | -4.7*
COc1ccc(C#Cc2ccc([C@@H]3[C@@H](CO)N4CCCCN(C(=O)Cc5cccnc5)C[C@H]34)cc2)cc1 | -1.2
OC[C@@H]1Nc2ccc(C#Cc3cccnc3)cc2[C@H]2NCC[C@@H]12 | -0.33
COc1ccc(-c2ccc([C@H]3[C@H](CO)N4CCCCN(C(=O)Cc5ccccc5)C[C@@H]34)cc2)cc1 | 0.59
CCCC#Cc1ccc([C@@H]2[C@H](CO)N3CCCCN(C(=O)Cc4ccccn4)C[C@@H]23)cc1 | -2
O=C(Cc1cccnc1)N1CCCCN2[C@H](CO)[C@@H](c3ccc(/C=C/c4ccccc4)cc3)[C@H]2C1 | -9.4*
COc1cccc(-c2ccc([C@H]3[C@@H](CO)N4CCCCN(C(=O)Cc5ccncc5)C[C@@H]34)cc2)c1 | 1.1
O=C(Cc1ccccc1)N1CCCCN2[C@@H](CO)[C@H](c3ccc(-c4ccccc4)cc3)[C@@H]2C1 | -0.0073
O=C(Cc1ccccc1)N1CC2(C1)[C@H](c1ccccc1)[C@H](CO)N2Cc1cccc(Cl)c1 | -1.7
N#Cc1ccc(-c2ccc([C@@H]3[C@H]4CN(C(=O)Cc5ccccc5)CCCCN4[C@H]3CO)cc2)cc1 | 0.54
CCCC#Cc1ccc([C@H]2[C@@H](CO)N3CCCCN(C(=O)Cc4ccccn4)C[C@@H]23)cc1 | 4
COCC#Cc1ccc([C@@H]2[C@@H](CO)N3CCCCN(C(=O)Cc4ccccn4)C[C@@H]23)cc1 | -0.26
SMILES | IDE exosite inh
O=C(Cc1ccccn1)N1CCCCN2[C@H](CO)[C@H](c3ccc(C#Cc4ccccc4)cc3)[C@@H]2C1 | -5.2*
O=C(Cc1ccccn1)N1CCCCN2[C@H](CO)[C@H](c3ccc(-c4ccccc4F)cc3)[C@@H]2C1 | -4.2*
COc1ccc(C#Cc2ccc([C@H]3[C@H]4CN(C(=O)Cc5ccncc5)CCCCN4[C@H]3CO)cc2)cc1 | -3.5*
C/C=C/c1ccc([C@H]2[C@@H](CO)N3CCCCN(C(=O)Cc4ccncc4)C[C@H]23)cc1 | 0.65
O=C(Cc1ccccn1)N1CCCCN2[C@H](C1)[C@H](c1ccc(-c3ccc(F)cc3)cc1)[C@@H]2CO | 1.3
O=C(Cc1ccccc1)N1CCCCN2[C@H](C1)[C@@H](c1ccc(C#Cc3ccccc3)cc1)[C@@H]2CO | -2.6
COc1ccc(-c2ccc([C@@H]3[C@H](CO)N4CCCCN(C(=O)Cc5ccncc5)C[C@@H]34)cc2)cc1 | -2.3
CC=Cc1ccc2n(c1=O)C[C@H]1[C@H](CO)[C@@H](C(=O)OC)[C@@H]2N1S(=O)(=O)c1ccccc1C (mixture of isomers) | 1.1
O=C(Cc1ccccn1)N1CCCCN2[C@H](CO)[C@@H](c3ccc(C#Cc4ccccc4)cc3)[C@H]2C1 | -0.97
COc1ccc(-c2ccc([C@@H]3[C@H](CO)N4CCCCN(C(=O)Cc5ccccc5)C[C@@H]34)cc2)cc1 | -3.1*
N#Cc1cccc(-c2ccc([C@H]3[C@H](CO)N4CCCCN(C(=O)Cc5ccccc5)C[C@@H]34)cc2)c1 | 3.6
O=C(Cc1ccccc1)N1CCCCN2[C@H](C1)[C@H](c1ccc(C#Cc3ccccc3)cc1)[C@@H]2CO | -4.3*
COc1ccc(-c2ccc([C@H]3[C@@H](CO)N4CCCCN(C(=O)Cc5ccccc5)C[C@@H]34)cc2)cc1 | 0.58
Cc1ccccc1-c1ccc([C@H]2[C@H]3CN(C(=O)Cc4ccccn4)CCCCN3[C@H]2CO)cc1 | -0.98
O=C(Cc1cccnc1)N1CCCCN2[C@H](CO)[C@@H](c3ccc(C#CC4CCCC4)cc3)[C@@H]2C1 | 3.2
COc1ccc(-c2ccc([C@@H]3[C@@H](CO)N4CCCCN(C(=O)Cc5ccccc5)C[C@H]34)cc2)cc1 | 1.4
O=C(Cc1ccccn1)N1CCCCN2[C@@H](CO)[C@@H](c3ccc(Br)cc3)[C@@H]2C1 | 3.2
COC(=O)[C@H]1[C@H](CO)[C@H]2Cn3c(cccc3=O)[C@@H]1N2CCc1ccccc1 | -1.3
CC(C)CC#Cc1ccc([C@@H]2[C@H](CO)N3CCCCN(C(=O)Cc4ccccn4)C[C@@H]23)cc1 | 3.5
CN1[C@H](CO)[C@H]2c3ccccc3NC[C@H]21 | 4
O=C(Cc1ccccn1)N1CCCCN2[C@H](CO)[C@@H](c3ccc(-c4ccc(F)cc4)cc3)[C@H]2C1 | 4.4
COc1ccc(C#Cc2ccc([C@@H]3[C@@H](CO)N4CCCCN(C(=O)Cc5cccnc5)C[C@@H]34)cc2)cc1 | 2.7
O=C(O)[C@@H]1[C@@H](CO)[C@@H]2Cn3c(ccc(-c4ccncc4)c3=O)[C@H]1N2S(=O)(=O)c1ccccc1F | 0.56
O=C(Cc1ccccc1)N1CC2(C1)[C@H](c1ccccc1)[C@@H](CO)N2Cc1cccc(Cl)c1 | -0.62
N#Cc1cccc(-c2ccc([C@@H]3[C@@H](CO)N4CCCCN(C(=O)Cc5ccccc5)C[C@H]34)cc2)c1 | 0.49
C/C=C/c1ccc([C@H]2[C@H]3CN(C(=O)Cc4cccnc4)CCCCN3[C@H]2CO)cc1 | 1.2
COc1cccc(-c2ccc([C@@H]3[C@H]4CN(C(=O)Cc5ccncc5)CCCCN4[C@H]3CO)cc2)c1 | -0.67
Cc1ccccc1-c1ccc([C@H]2[C@@H](CO)N3CCCCN(C(=O)Cc4ccccn4)C[C@@H]23)cc1 | -5.7*
COc1ccc(C#Cc2ccc([C@H]3[C@H](CO)N4CCCCN(C(=O)Cc5ccncc5)C[C@@H]34)cc2)cc1 | -1.4
O=C(Cc1cccnc1)N1CCCCN2[C@@H](CO)[C@@H](c3ccc(/C=C/c4ccccc4)cc3)[C@@H]2C1 | -8.3*
